These results are taken from PubChem BioAssay (NCATS).

The structures appear in SMILES notation. Records with an inconclusive call do not appear. The source made the active and inactive calls. Calls follow the shape of the dose curve; as a rule, active = well fitted inhibition curve with a large enough effect; inconclusive = small, poorly fitted or top-dose-only effect; inactive = flat fitted curve, though single readings scatter. Where a SMILES comes first, the peptide text is derived from it. The star is where a group is joined. βNA = c1ccc2cc(N*)ccc2c1; Cbz = O=C(OCc1ccccc1)*

The test system of this test is HaCat. The test is described as follows: Cytotoxic Profiling of Annotated Libraries Using Quantitative High-Throughput Screening (AID 1296008). Also: nearly all actives have a fitted effect of over 60% in size. The settings on record: Five cell lines viability, CellTiter-Glo ATP luminescence, 48-72 h; max response: hits give low values. In a few lines: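 Compounds were pin-transferred onto cells and incubated 48 or 72 hr at 37 degree Celsius, 95% humidity. CellTiter-Glo was added, plates sat 10 min at room temperature, then ATP-coupled luminescence was imaged as the viability read-out.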
On the technique in general: Cellular ATP, detected with luciferase, serves as a proxy for viable cell number.
As to `C/C(=C\CCC1(C)C2CC3C(C2)C31C)C(=O)O` (centres undefined), the call was inactive.

Turning to `CCCC1=CC2=C(CO1)C(=O)C(C)(O)C(OC(=O)c1c(C)cc(OC)cc1O)C2` (centres undefined), the compound was classed as inactive.

Regarding `COc1cnc(-n2cnc(C)n2)c2[nH]cc(C(=O)C(=O)N3CCN(C(=O)c4ccccc4)CC3)c12`, the compound was called inactive.

In the case of `CCCC/C=C\CCCCCc1cc(=O)c2ccccc2n1C`, the compound was called inactive.

For `CCN1CCN(C(=O)N[C@@H](C(=O)N[C@@H]2C(=O)N3[C@@H]2SC(C)(C)[C@@H]3C(=O)O)c2ccccc2)C(=O)C1=O`, the call was inactive.

Regarding `C[C@@H]1O[C@@H](O[C@@H]2[C@@H](O)[C@H](O[C@H]3[C@H](O[C@H]4CC[C@@]5(C)C(CC[C@]6(C)C5CC=C5[C@@H]7CC(C)(C)CC[C@]7(C(=O)O[C@@H]7O[C@H](CO)[C@@H](O)[C@H](O)[C@H]7O)CC[C@]56C)C4(C)C)O[C@H](C(=O)O)[C@@H](O)[C@@H]3O)OC[C@H]2O)[C@H](O)[C@H](O)[C@H]1O` (some centres undefined), the compound was called inactive.

Take `COC(=O)C1=COC(O[C@@H]2O[C@H](CO)[C@@H](O)[C@H](O)[C@H]2O)/C(=C\COC(=O)/C=C/c2ccccc2)C1CC(=O)OCCc1ccc(O)cc1` (some centres undefined): the compound was classed as inactive.

As for `C=CC(C)(O)CC/C=C(\C)C1CC=C(C)C(=O)O1` (centres undefined), the result was inactive.

As to `COc1cc(/C=C/C(=O)OC[C@H]2O[C@@H](OC3CC(C)=C(C(=O)O)C(C)(C)C3)[C@H](O)[C@@H](O)[C@@H]2O)cc(OC)c1O` (some centres undefined), the compound was classed as inactive.

As for `CC1(C)C[C@H](O)C[C@@]2(C)[C@H]1[C@H](O)C=C1COC(=O)[C@@]12O`, the compound was called inactive.

Take `O=C(O)Cc1cn([C@@H]2O[C@H](CO)[C@@H](O)[C@H](O)[C@H]2O[C@@H]2O[C@H](CO)[C@@H](O)[C@H](O)[C@H]2O)c2ccccc12`: the result was inactive.

As for `C=C1CC[C@@]2(OC1)O[C@H]1CC3[C@@H]4CC=C5C[C@@H](O)C[C@@H](O[C@@H]6OC[C@H](O)[C@H](O)[C@H]6O[C@@H]6O[C@@H](C)[C@H](O)[C@@H](O)[C@H]6O)[C@]5(C)C4CC[C@]3(C)[C@H]1[C@@H]2C` (some centres undefined), the call was inactive.

In the case of `CC(C)CC(NC(=O)OCc1ccccc1)C(=O)NC(CC(C)C)C(=O)NC(CCC(=O)O)C(=O)Nc1ccc2ccccc2c1` (stereo not drawn) (Cbz-Leu-Leu-Glu-βNA; configuration not given here), the compound was called inactive.

On to `OC[C@@]1(O)CO[C@H](OC[C@H]2O[C@@H](OC(CCCCc3ccc(O)cc3)CCc3ccc(O)cc3)[C@H](O)[C@@H](O)[C@@H]2O)[C@@H]1O` (some centres undefined), for which the call was inactive.

As for `Nc1ccc(-n2nc(C(F)(F)F)cc2C(F)(F)F)cc1`, the compound was classed as inactive.

For `C/C(=C\C(=O)C[C@@]12C(=O)O[C@]3(C)CC[C@H]1C[C@H]23)C(N)=O`, the outcome was inactive.

For the compound `Nc1ncnc2c1C(=O)N(c1ccc(C3CCC(CC(=O)O)CC3)cc1)CCO2` (centres undefined), the compound was called inactive.

Consider `COC1OC(=O)C2=C1C1(C)CCCC(C)(C)C1CC2O` (centres undefined), for which the call was inactive.

With `C=C(CC/C=C(\C)C(=O)O)C1(O)CC=C(C)CC1` (centres undefined), the call was inactive.

With `CC(C)Oc1ccc(-c2nc(-c3cccc4c3CCC4NCCC(=O)O)no2)cc1C#N` (centres undefined), the compound was called inactive.

In the case of `C=C1CC[C@@]2(OC1)O[C@H]1CC3[C@@H]4CC=C5C[C@H](O[C@H]6OC[C@@H](O)C(O)[C@@H]6O[C@@H]6O[C@@H](C)[C@H](O)[C@@H](O[C@@H]7O[C@H](CO)[C@@H](O)[C@H](O)[C@H]7O)[C@H]6O)C[C@@H](O)[C@]5(C)C4CC[C@]3(C)[C@H]1[C@@H]2C` (some centres undefined), the call was inactive.

With `CC(C)c1cc2c(c(O)c1O)[C@@]13CCCC(C)(C)C1[C@@H](O)[C@@H]2OC3=O` (some centres undefined), the result was inactive.

With `COc1cccc(C)c1C(=O)O[C@@H]1C[C@H](O[C@H]2[C@H](O)C[C@H](O[C@@H]3CCC[C@H]4[C@H]3C=C[C@@H]3CCCC/C=C/[C@H]5C=C(C(=O)O)[C@@H](C)C[C@@]56OC(=O)C(=C6O)OC(=O)[C@@]34C)O[C@@H]2C)O[C@H](C)[C@H]1O`, the call was inactive.

With `CC(=O)OC1C(CO)OC(O[C@H]2[C@H](OC(=O)[C@]34CCC(C)(C)C[C@H]3C3=CCC5[C@@]6(C)CC[C@H](O[C@@H]7O[C@H](C(=O)O)[C@@H](O)[C@H](O[C@@H]8OC[C@@H](O)[C@H](O)[C@H]8O)[C@H]7O[C@@H]7O[C@H](CO)[C@H](O)[C@H](O)[C@H]7O)[C@@](C)(C=O)C6CC[C@@]5(C)[C@]3(C)C[C@H]4O)O[C@H](C)[C@H](OC3OC(C)C(OC4OCC(O)C(O)C4O)C(O)C3O)[C@@H]2O)C(O)C1O` (some centres undefined), the result was inactive.

As to `CC(C)=CCC/C(C)=C/CO[C@@H]1O[C@H](CO[C@@H]2O[C@@H](CO)[C@H](O)[C@H]2O)[C@@H](O)[C@H](O)[C@H]1O`, the result was inactive.

Consider `O=C(c1ccc(Cl)c([N+](=O)[O-])c1)N1CCN(c2ccccc2F)CC1`, for which the compound was classed as inactive.

As for `COc1cc(O)c2c(c1Cl)CC(C)OC2=O` (centres undefined), the call was inactive.

On to `CCCCNc1nc(N)c2[nH]c(=O)n(Cc3ccc(OCCN(C)C)nc3)c2n1`, for which the outcome was inactive.

Take `CC(O)C(=O)/C=C/C=C/C(=O)OC1C=C2COC(=O)C2(O)C2(C)CCCC(C)(C)C12` (centres undefined): the outcome was inactive.

`CC1(C)CC[C@]2(C(=O)O)CC[C@]3(C)C(=CCC4[C@@]5(C)CC[C@H](O[C@@H]6O[C@H](C(=O)O)[C@@H](O)[C@H](O[C@@H]7O[C@H](CO)[C@H](O)[C@H](O)[C@H]7O)[C@H]6O[C@@H]6O[C@H](CO)[C@@H](O)[C@H](O)[C@H]6O)C(C)(C)C5CC[C@]43C)[C@@H]2C1` (some centres undefined): the call was inactive.

`CC(=O)OC(C)(C)/C=C/C(=O)[C@](C)(O)C1[C@H](O)C[C@@]2(C)[C@@H]3CC=C4[C@@H](C[C@H](O[C@@H]5O[C@H](CO)[C@@H](O)[C@H](O)[C@H]5O)C(=O)C4(C)C)[C@]3(C)C(=O)C[C@]12C` (some centres undefined): the result was inactive.

In the case of `CC1=CC(=O)CC(C)(C)[C@@]1(O)/C=C/C(C)O[C@@H]1O[C@H](CO)[C@@H](O)[C@H](O)[C@H]1O` (some centres undefined), the result was inactive.

For `CC(C)C1NC(=O)C(CC2(O)c3ccccc3N3C(=O)C(Cc4ccccc4)NC32)NC1=O` (centres undefined), the compound was classed as inactive.

In the case of `OC[C@@]1(O)CO[C@H](OC[C@H]2O[C@@H](OC(CCCCc3ccc(O)cc3)CCc3ccc(O)cc3)[C@H](O[C@H]3OC[C@](O)(CO)[C@H]3O)[C@@H](O)[C@@H]2O)[C@@H]1O` (some centres undefined), the outcome was inactive.

Turning to `COC(=O)c1c(CC=C(C)C)c(OC2OC(CO)C(O)C(O)C2O)c2ccccc2c1OC1OC(CO)C(O)C(O)C1O` (centres undefined), the call was inactive.

`C[C@]1(O)CC[C@@H]2C(C(=O)O)=CO[C@@H](O[C@@H]3O[C@H](COC(=O)/C=C/c4ccc(O)c(O)c4)[C@@H](O)[C@H](O)[C@H]3O)[C@@H]21`: the call was inactive.

Consider `CC(C)(O)C1CC=C(C(=O)OC[C@H]2O[C@@H](Oc3cc(C(=O)O)cc(O)c3O)[C@H](O)[C@@H](O)[C@@H]2O)CC1` (some centres undefined), for which the compound was classed as inactive.

As for `COc1cc2c(cc1O)CC(O)(CO)C(CO)C2c1ccc(OC2OC(CO)C(O)C(O)C2O)c(OC)c1` (centres undefined), the outcome was inactive.

With `O=C(O)CC/C=C\C[C@H]1CO[C@@H](c2ccccc2Cl)O[C@H]1c1ccccc1O`, the outcome was inactive.
